Test system: EPHB4
Conditions: concentration: 1 μM,replicates: in singlicate; n = 1
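Also: KINOMEscan kinase panel screen.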

Row | SMILES | %Inh [%]
1 | Cl.Cl.NC[C@H](Cc1ccc(C(F)(F)F)cc1)NC(=O)c1cc(Br)c(-c2ccnc3[nH]ccc23)s1 [GSK1487252] | 14
2 | Nc1nc(Nc2ccccc2)cc(-c2ccc3c(N)n[nH]c3c2)n1 [GSK2225749] | 0
3 | CC(C)Nc1cc(-c2ccc3c(N)n[nH]c3c2)nc(N)n1 [GSK2221681] | 0
4 | CC(C)N1C(=O)Cc2cc(Nc3ncc(C(F)(F)F)c(NCc4cccc(S(C)(=O)=O)c4)n3)ccc21 | 0
5 | Cl.Cl.NC[C@H](CC1CCCCC1)NC(=O)c1cc(Br)c(-c2ccnc3[nH]ccc23)s1 [GSK1581427] | 10
6 | CN(C)CC(O)COc1ccc(Nc2nccc(-c3cnn4nc(N5CCOCC5)ccc34)n2)cc1 (stereo not drawn) [GW767488] | 95.4
7 | CCN(CC)CCOc1ccc(Nc2ncc3cc(-c4c(Cl)cccc4Cl)c(=O)n(C)c3n2)cc1 [SB-601273] | 100
8 | Cc1n[nH]c2ccc(-c3cc(OC[C@@H](N)Cc4ccccc4)cnc3-c3ccoc3)cc12.O=C(O)C(F)(F)F.O=C(O)C(F)(F)F [GSK507358] | 8
9 | Cc1occc1-c1nc(N)c(OC[C@@H](N)Cc2c[nH]c3ccccc23)cc1-c1cc2c(C)n[nH]c2cn1 [GSK1660450] | 11
10 | C[C@@H]1CCN(C(=O)CC#N)C[C@@H]1N(C)c1ncnc2[nH]ccc12 | 0
11 | Cl.Oc1cc(-c2nc(-c3ccccc3)[nH]c2-c2ccncc2)ccc1Cl [SB-386023] | 30
12 | O=C(NCCCN1CCOC1=O)c1cnc(NCc2cc(Cl)ccc2Cl)nc1NC1CCCC1 | 16
13 | Cc1cc(C(=O)Nc2ccc(Oc3ccc4nc(NC(=O)C5CC5)cn4n3)cc2)nn1-c1ccccc1 | 37
14 | Cl.Cl.Nc1nc(-c2ccc3c(N)n[nH]c3c2)cc(N2CCCC(NC(=O)c3ccccc3)C2)n1 (stereo not drawn) [GSK2286775] | 3
15 | CCN(CC)CCCCNc1ncc2cc(-c3c(Cl)cccc3Cl)c(NC(=O)NC(C)(C)C)nc2n1 | 92.6
16 | Cc1ccc2c(-c3ccncc3)c(-c3ccc(F)cc3)nn2c1.Cl [GW461484] | 0
17 | COc1ccc(C[C@@H](CN)NC(=O)c2cc(Br)c(-c3ccnc4[nH]ccc34)s2)cc1.Cl.Cl [GSK1389063] | 32
18 | O=C(NCCNc1ccnc(NCc2ccc(F)cc2)n1)c1cc2ccccc2s1 [GSK1379944] | 16
19 | CN(C)CCOc1ccc(-c2cc(-c3c[nH]nc3-c3ccccn3)ccn2)cc1 [GW835314] | 8
20 | CNC(=O)c1ccccc1Sc1ccc2c(/C=C/c3ccccn3)n[nH]c2c1 | 0
21 | NC(=O)c1cc(-c2ccccc2)cc2c(C3CCNCC3)c[nH]c12 [GSK301362] | 1
22 | CCn1c(-c2nonc2N)nc2c(C#CC(C)(C)O)nc(OCCN)cc21.Cl.Cl [GSK902056] | 20
23 | C[C@H]1Oc2cc(cnc2N)-c2c(nn(C)c2C#N)CN(C)C(=O)c2ccc(F)cc21 | 35
24 | C[C@@H](Oc1cc(-c2cnn(C3CCNCC3)c2)cnc1N)c1c(Cl)ccc(F)c1Cl | 52
25 | C=CC(=O)Nc1cc2c(Nc3ccc(F)c(Cl)c3)ncnc2cc1OCCCN1CCOCC1 [GW781483] | 24
26 | Cc1ccc(-n2nc(C(C)(C)C)cc2NC(=O)Nc2ccc(OCCN3CCOCC3)c3ccccc23)cc1 [GW839464] | 31
27 | Cc1cc2cn[nH]c2cc1-c1cccc2c(N)c(C(N)=O)nnc12 | 0

Test system: EPHB6
Conditions: concentration: 1 μM,replicates: in singlicate; n = 1

Row | SMILES | %Inh [%]
28 | Cl.Cl.NC[C@H](Cc1ccc(C(F)(F)F)cc1)NC(=O)c1cc(Br)c(-c2ccnc3[nH]ccc23)s1 [GSK1487252] | 12
29 | Nc1nc(Nc2ccccc2)cc(-c2ccc3c(N)n[nH]c3c2)n1 [GSK2225749] | 0
30 | CC(C)Nc1cc(-c2ccc3c(N)n[nH]c3c2)nc(N)n1 [GSK2221681] | 0
31 | CC(C)N1C(=O)Cc2cc(Nc3ncc(C(F)(F)F)c(NCc4cccc(S(C)(=O)=O)c4)n3)ccc21 | 49
32 | Cl.Cl.NC[C@H](CC1CCCCC1)NC(=O)c1cc(Br)c(-c2ccnc3[nH]ccc23)s1 [GSK1581427] | 10
33 | CN(C)CC(O)COc1ccc(Nc2nccc(-c3cnn4nc(N5CCOCC5)ccc34)n2)cc1 (stereo not drawn) [GW767488] | 73
34 | CCN(CC)CCOc1ccc(Nc2ncc3cc(-c4c(Cl)cccc4Cl)c(=O)n(C)c3n2)cc1 [SB-601273] | 98.9
35 | Cc1n[nH]c2ccc(-c3cc(OC[C@@H](N)Cc4ccccc4)cnc3-c3ccoc3)cc12.O=C(O)C(F)(F)F.O=C(O)C(F)(F)F [GSK507358] | 8
36 | Cc1occc1-c1nc(N)c(OC[C@@H](N)Cc2c[nH]c3ccccc23)cc1-c1cc2c(C)n[nH]c2cn1 [GSK1660450] | 0
37 | C[C@@H]1CCN(C(=O)CC#N)C[C@@H]1N(C)c1ncnc2[nH]ccc12 | 10
38 | Cl.Oc1cc(-c2nc(-c3ccccc3)[nH]c2-c2ccncc2)ccc1Cl [SB-386023] | 14
39 | O=C(NCCCN1CCOC1=O)c1cnc(NCc2cc(Cl)ccc2Cl)nc1NC1CCCC1 | 19
40 | Cc1cc(C(=O)Nc2ccc(Oc3ccc4nc(NC(=O)C5CC5)cn4n3)cc2)nn1-c1ccccc1 | 89
41 | Cl.Cl.Nc1nc(-c2ccc3c(N)n[nH]c3c2)cc(N2CCCC(NC(=O)c3ccccc3)C2)n1 (stereo not drawn) [GSK2286775] | 26
42 | CCN(CC)CCCCNc1ncc2cc(-c3c(Cl)cccc3Cl)c(NC(=O)NC(C)(C)C)nc2n1 | 98.9
43 | Cc1ccc2c(-c3ccncc3)c(-c3ccc(F)cc3)nn2c1.Cl [GW461484] | 27
44 | COc1ccc(C[C@@H](CN)NC(=O)c2cc(Br)c(-c3ccnc4[nH]ccc34)s2)cc1.Cl.Cl [GSK1389063] | 35
45 | O=C(NCCNc1ccnc(NCc2ccc(F)cc2)n1)c1cc2ccccc2s1 [GSK1379944] | 18
46 | CN(C)CCOc1ccc(-c2cc(-c3c[nH]nc3-c3ccccn3)ccn2)cc1 [GW835314] | 8
47 | CNC(=O)c1ccccc1Sc1ccc2c(/C=C/c3ccccn3)n[nH]c2c1 | 80
48 | NC(=O)c1cc(-c2ccccc2)cc2c(C3CCNCC3)c[nH]c12 [GSK301362] | 16
49 | CCn1c(-c2nonc2N)nc2c(C#CC(C)(C)O)nc(OCCN)cc21.Cl.Cl [GSK902056] | 0
50 | C[C@H]1Oc2cc(cnc2N)-c2c(nn(C)c2C#N)CN(C)C(=O)c2ccc(F)cc21 | 82
51 | C[C@@H](Oc1cc(-c2cnn(C3CCNCC3)c2)cnc1N)c1c(Cl)ccc(F)c1Cl | 99.6
52 | C=CC(=O)Nc1cc2c(Nc3ccc(F)c(Cl)c3)ncnc2cc1OCCCN1CCOCC1 [GW781483] | 52
53 | Cc1ccc(-n2nc(C(C)(C)C)cc2NC(=O)Nc2ccc(OCCN3CCOCC3)c3ccccc23)cc1 [GW839464] | 0
54 | Cc1cc2cn[nH]c2cc1-c1cccc2c(N)c(C(N)=O)nnc12 | 64

Reference: paper PMC5540273 (PLoS ONE, 2017)
